Data published in PubChem BioAssay AID624255 (Broad Institute, 2012).
Out of some 77,000 compounds screened, about 4,600 (6%) were called active. Roughly 1% stayed inconclusive and do not appear here.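 The calls were made as follows: active = mean inhibition above about 93%, with at least 55% of replicates each passing it (limit read from the data, passing the limit was not always enough); inconclusive = only one of those two conditions holds; inactive = neither condition holds.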 What follows is part of a selection rich in actives, with near analogues and random picks from the rest.

Test: T. cruzi intracellular proliferation inhibitors, primary screen, cell-based, beta-gal Tulahuen parasites, NIH3T3 host, luminescence (AID 624255)
Settings: T. cruzi beta-gal in NIH3T3, GalScreen luminescence, 90 h; at 8.34 µM; active compounds read high

inhibition, inactive:
CCC(=O)N1CCCCN2[C@H](CO)[C@@H](c3ccc(-c4cccnc4)cc3)[C@H]2C1 88.7%
CO[C@H]1CN(C)C(=O)c2cc(NC(=O)C3CCC3)ccc2OC[C@H](C)N(Cc2nccs2)C[C@H]1C 16.8%
C[C@@H]1CN([C@H](C)CO)S(=O)(=O)c2ccc(C#CC3CC3)cc2O[C@H]1CN(C)Cc1ccccc1F 81.5%
CCC(=O)N1[C@@H](CO)[C@@H]2c3ccccc3N(C(=O)c3ccccc3F)C[C@@H]21 6.74%
C[C@@H](NC(=O)[C@H]1[C@H](CO)[C@H]2Cn3c(cccc3=O)[C@@H]1N2Cc1cccnc1)c1ccccc1 50%
Cc1cccc(S(=O)(=O)N2CC[C@@H]3[C@H]2c2cc(C#Cc4ccc(F)cc4)ccc2N[C@@H]3CO)c1 12.4%
CC(=O)N1CCCCN2[C@H](C1)[C@@H](c1ccc(-c3ccc(F)cc3)cc1)[C@@H]2CO 71%
CNC[C@@H]1OCCCC[C@H](C)Oc2ccc(NC(=O)Nc3ccccc3)cc2C(=O)N([C@H](C)CO)C[C@H]1C 28.6%
CN1c2ccc(-c3ccc(C#N)cc3)cc2[C@@H]2[C@@H](CCN2C(=O)C2CCCCC2)[C@H]1CO 50.3%
CCCC(=O)Nc1ccc2c(c1)OC[C@H](C)N(CCC)C[C@@H](C)[C@@H](OC)CN(C)C2=O -74.1%
CNC(=O)C[C@H]1CC[C@@H]2[C@H](COc3ccc(NC(=O)C(C)C)cc3C(=O)N2C)O1 -65%
C[C@@H]1CCCCO[C@@H](CN(C)C(=O)Nc2ccc(F)cc2)[C@H](C)CN([C@@H](C)CO)C(=O)c2cc(NS(C)(=O)=O)ccc2O1 23.8%
O=C(Nc1ccccc1)N1C[C@H]2[C@@H](c3ccccc31)[C@@H](CO)N2Cc1cocn1 65%
COc1ccccc1S(=O)(=O)N[C@@H]1CC[C@H](CC(=O)N2CCN(C)CC2)O[C@@H]1CO -19.7%
CC(C)C#Cc1ccc([C@@H]2[C@H]3CN(C(=O)NC(C)C)CCCCN3[C@H]2CO)cc1 43.5%
COC(=O)C[C@@H]1CC[C@@H]2[C@H](COc3ccc(NC(=O)c4ccccc4OC)cc3C(=O)N2C)O1 44.4%
Cc1ccc(S(=O)(=O)Nc2ccc3c(c2)C(=O)N([C@@H](C)CO)C[C@@H](C)[C@H](CN(C)Cc2ccncc2)O3)cc1 5.91%
CS(=O)(=O)Nc1ccc2c(c1)[C@H]1C[C@H](CC(=O)NCc3ccc(Oc4ccccc4)cc3)O[C@H](CO)[C@H]1O2 3.92%
O=C([C@H]1N[C@H]2c3ccc(-c4ccccc4)c(=O)n3C[C@H]2[C@@H]1CO)N1CCOCC1 -8.75%
COCC(=O)Nc1ccc2c(c1)C(=O)N(C)[C@@H]1CC[C@H](CC(=O)NCC3CCCCC3)O[C@H]1CO2 -49.4%
C[C@@H]1CCCCO[C@H](CN(C)C(=O)Nc2cccc3ccccc23)[C@@H](C)CN([C@H](C)CO)C(=O)c2cc(NS(=O)(=O)c3cccs3)ccc2O1 87.5%
Cc1ccccc1-c1ccc2c(c1)O[C@H](CN(C)C)[C@@H](C)CN([C@H](C)CO)S2(=O)=O 30%
COc1ccc(C#Cc2ccc([C@H]3[C@@H](CO)N4CCCCN(S(=O)(=O)c5cn(C)cn5)C[C@H]34)cc2)cc1 50.5%
N#Cc1cccc(-c2ccc3c(c2)[C@H]2[C@H](CCN2Cc2ccc4c(c2)OCO4)[C@@H](CO)N3)c1 27.1%
CCCC#Cc1ccc([C@H]2[C@@H](CO)N3CCCCN(C(=O)c4ccc5c(c4)OCO5)C[C@@H]23)cc1 50.9%
CN(C)C(=O)[C@@H]1[C@@H](CO)[C@@H]2Cn3c(cccc3=O)[C@@H]2N1C(=O)C1CCC1 -8.64%
O=C(C[C@H]1CC[C@H]2[C@@H](COC[C@@H](O)CN2Cc2cccc(C(F)(F)F)c2)O1)NCc1ccncc1 73.9%
CN(C)C(=O)C[C@@H]1C[C@@H]2c3cc(NC(=O)c4ccc5c(c4)OCO5)ccc3O[C@@H]2[C@H](CO)O1 -59.5%
C[C@@H]1CN([C@H](C)CO)S(=O)(=O)c2ccc(-c3ccccc3)cc2O[C@@H]1CN(C)C(=O)C1CC1 84.2%
C[C@H](CO)N1C[C@H](C)[C@H](CN(C)C(=O)C2CCOCC2)Oc2ncc(C#Cc3ccccc3F)cc2C1=O -27.2%
CCCC#Cc1ccc([C@H]2[C@H]3CN(Cc4cncnc4)CCCCN3[C@H]2CO)cc1 63.2%
C[C@H]1CCCCO[C@H](CN(C)CC2CC2)[C@@H](C)CN([C@@H](C)CO)C(=O)c2cc(NS(C)(=O)=O)ccc2O1 4.98%
O=C(c1ccc(F)cc1)N1CCCCN2[C@@H](CO)[C@H](c3ccc(-c4ccccc4)cc3)[C@@H]2C1 61.8%
O=C(O)C[C@H]1C[C@@H]2c3cc(NC(=O)Nc4ccc(C(F)(F)F)cc4)ccc3O[C@@H]2[C@@H](CO)O1 -33%
C[C@@H]1CN([C@@H](C)CO)C(=O)CCCn2nncc2CO[C@@H]1CN(C)Cc1ccccc1 -1.5%
O=C(C[C@H]1CC[C@H]2[C@@H](COC[C@@H](O)CN2CCC(F)(F)F)O1)NCc1ccc2c(c1)OCO2 -35.7%
COc1cccc(C(=O)Nc2ccc3c(c2)C(=O)N(C)C[C@@H](OC)[C@H](C)CN(C(=O)C2CCOCC2)[C@H](C)CO3)c1 9.28%
O=C(Nc1ccc(C(F)(F)F)cc1)N[C@@H]1CC[C@H](CCNC(=O)c2ccccc2F)O[C@H]1CO -57%
N#C[C@@H]1[C@@H](c2ccccc2)[C@@H](CO)N1C(=O)c1cc(Cl)cc(Cl)c1 90.7%
CC(C)C#Cc1ccc([C@@H]2[C@@H](C#N)N(C(=O)C3CC3)[C@@H]2CO)cc1 68.6%
COc1ccccc1C#Cc1cnc2c(c1)C(=O)N([C@@H](C)CO)C[C@@H](C)[C@@H](CN(C)C(=O)CN(C)C)O2 -91.1%
CCC(=O)Nc1ccc2c(c1)C(=O)N(C)[C@H]1CC[C@H](CC(=O)NC3Cc4ccccc4C3)O[C@H]1CO2 37.2%
O=C(Cc1ccncc1)NCC[C@@H]1CC[C@H](NC(=O)Nc2ccc(Cl)cc2)[C@@H](CO)O1 37%
CCCNC(=O)[C@H]1[C@H](CO)[C@H]2Cn3c(ccc(C4=CCCC4)c3=O)[C@H]2N1C(=O)CC 6.67%
COc1cccc(C(=O)Nc2ccc3c(c2)C(=O)N(C)[C@@H]2CC[C@H](CC(=O)NCC4CC4)O[C@@H]2CO3)c1 22.9%
CN1c2ccc(-c3ccccc3)cc2[C@@H]2[C@@H](CCN2C(=O)NC2CCCC2)[C@H]1CO 6.51%
C[C@@H]1CN([C@H](C)CO)C(=O)c2cc(-c3ccccc3)cnc2O[C@H]1CN(C)C(=O)Nc1ccccc1 -81.2%
CCC(=O)Nc1ccc2c(c1)C(=O)N(C)[C@@H]1CC[C@@H](CC(=O)NCc3ccccc3Cl)O[C@H]1CO2 5.11%
COc1ccc(NC(=O)N(C)C[C@@H]2Oc3c(NC(=O)NC4CCCCC4)cccc3C(=O)N([C@H](C)CO)C[C@H]2C)cc1 2.44%
Cc1noc(C)c1NC(=O)N(C)C[C@@H]1OCCCC[C@H](C)Oc2ccc(NC(=O)NC3CCCCC3)cc2C(=O)N([C@H](C)CO)C[C@@H]1C 22.8%

inhibition, active:
O=C(c1cccc(F)c1)N1CCCCN2[C@H](CO)[C@H](c3ccc(-c4ccncc4)cc3)[C@H]2C1 99.9%
CN(C)C(=O)c1ccc(-c2ccc([C@H]3[C@@H](CO)N4CCCCN(CC5CC5)C[C@H]34)cc2)cc1 108%
O=C(c1ccccn1)N1CC[C@@H]2[C@H]1c1cc(-c3ccccc3)ccc1N[C@@H]2CO 106%
O=C(Nc1ccc2c(c1)[C@@H]1C[C@H](CC(=O)N3CCOCC3)O[C@@H](CO)[C@@H]1O2)c1ccc2c(c1)OCO2 103%
C[C@@H]1CCCCO[C@@H](CN(C)Cc2ccc3c(c2)OCO3)[C@@H](C)CN([C@@H](C)CO)C(=O)c2cc(NC(=O)Nc3ccccc3)ccc2O1 99.9%
O=C(C[C@@H]1C[C@@H]2c3cc(NC(=O)c4ccc5c(c4)OCO5)ccc3O[C@@H]2[C@@H](CO)O1)NCc1ccc(Cl)cc1 97.9%
C[C@@H]1CCCCO[C@H](CN(C)Cc2ccccc2)[C@H](C)CN([C@H](C)CO)C(=O)c2cc(NS(=O)(=O)c3ccc(Cl)cc3)ccc2O1 109%
CCC(=O)N1CCCCN2[C@H](C1)[C@@H](c1ccc(-c3ccc(F)cc3)cc1)[C@@H]2CO 101%
COc1ccc(C#Cc2cnc3c(c2)C(=O)N([C@@H](C)CO)C[C@H](C)[C@@H](CN(C)C(C)=O)O3)cc1 110%
C[C@@H]1CCCCO[C@@H](CN(C)S(=O)(=O)c2ccc(Cl)cc2)[C@H](C)CN([C@@H](C)CO)C(=O)c2cc(NC(=O)Cc3ccccc3)ccc2O1 98.6%
COCCNC[C@@H]1[C@H](c2ccccc2)[C@H](CO)N1c1nc(C)c(C)s1 100%
N#C[C@@H]1[C@H](c2ccc(C#Cc3cccc(F)c3)cc2)[C@@H](CO)N1C(=O)C1CCCC1 97.3%
C[C@H]1CN([C@@H](C)CO)S(=O)(=O)c2ccc(C#CC3CCCC3)cc2O[C@H]1CN(C)C(=O)Cc1ccncc1 118%
